Results filed as inconclusive are left out. Active and inactive are the calls of the source. Calls come from the whole dose curve.

This is an account of results in PubChem BioAssay (Tox21).
% is set by controls: 0 for no effect and ±100 for the full control effect.

Acetylcholinesterase (Homo sapiens), sequence (P22303 whole entry, looked up): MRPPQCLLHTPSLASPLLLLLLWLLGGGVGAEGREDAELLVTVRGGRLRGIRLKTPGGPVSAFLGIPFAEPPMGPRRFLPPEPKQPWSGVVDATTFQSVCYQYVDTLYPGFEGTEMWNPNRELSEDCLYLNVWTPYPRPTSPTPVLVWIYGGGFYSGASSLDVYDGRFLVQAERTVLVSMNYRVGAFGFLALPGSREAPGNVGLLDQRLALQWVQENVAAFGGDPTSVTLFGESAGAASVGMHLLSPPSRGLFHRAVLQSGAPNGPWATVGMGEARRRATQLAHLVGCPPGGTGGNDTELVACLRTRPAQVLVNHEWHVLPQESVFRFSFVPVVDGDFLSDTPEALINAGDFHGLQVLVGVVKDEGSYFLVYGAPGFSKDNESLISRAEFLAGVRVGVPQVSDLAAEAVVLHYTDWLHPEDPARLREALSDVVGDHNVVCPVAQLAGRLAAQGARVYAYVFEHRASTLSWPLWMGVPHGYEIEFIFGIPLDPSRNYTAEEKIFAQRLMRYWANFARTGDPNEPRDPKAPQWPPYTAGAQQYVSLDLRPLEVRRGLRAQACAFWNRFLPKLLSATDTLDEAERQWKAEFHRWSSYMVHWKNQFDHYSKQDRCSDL

This assay deals with Acetylcholinesterase (Homo sapiens) (UniProt P22303). Put plainly: Acetylcholinesterase (AChE) small molecule antagonists: colormetric cell-based qHTS assay (AID 1347395). Note: nearly all actives have a fitted effect of over 30% in size. The note with it: SH-SY5Y cells AChE activity, colorimetric (Ellman); series mostly up to 115 µM; activity, negative = inhibition: at the top concentration. The method in brief:
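In this cell-based qHTS, attached SH-SY5Y cells were treated with test chemicals for 30 min, after which acetylthiocholine hydrolysis was followed by DTNB colour development over 90 min at 37 C.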
A general note: qHTS replaces the single test concentration by a dilution series.
With `C/C=C(\C)C#N`, the “activity, negative = inhibition” value is -0.205% (inactive).
Regarding `CC(=O)OC(OC(C)=O)c1ccc([N+](=O)[O-])o1`, the “activity, negative = inhibition” value is -3.75% (inactive).
`Fc1ccc(C(c2ccc(F)cc2)N2CCN(C/C=C/c3ccccc3)CC2)cc1`: the “activity, negative = inhibition” value is 0.375% [at 52.9 µM] (inactive).
Regarding `COC(=O)C1=C(C)NC(COC(N)=O)=C(C(=O)OC(C)C)C1c1cccc(Cl)c1Cl` (centres undefined), the “activity, negative = inhibition” value is -1.86% [at 52.9 µM] (inactive).
As for `CCCCc1ccc2c(n1)[C@@H](c1ccc(OC)cc1C[C@H](C)C(=O)O)[C@H](C(=O)O)[C@H]2c1ccc2c(c1)OCO2`, the figure is 0.838% (inactive).
As for `CCOc1ccc2ccccc2c1C(=O)N[C@@H]1C(=O)N2[C@@H]1SC(C)(C)[C@@H]2C(=O)O`, the figure is -3.37% [at 52.9 µM] (inactive).
`O=C(NCCO[N+](=O)[O-])c1cccnc1`: the “activity, negative = inhibition” value was 3.7% [at 52.9 µM] (inactive).
Take `CC(=O)Nc1ccc(OCCOCCOc2ccc(NC(C)=O)cc2)cc1`: the “activity, negative = inhibition” value is 2.31% [at 52.9 µM] (inactive).
For `COCCOCCOCCOCCOC` the value was 1.45% (inactive); for `O=C(O)[C@@H]1[C@H]2C[C@H]3c4[nH]c5ccccc5c4CCN3C[C@@H]2CC[C@@H]1O`, -4.44% [at 52.9 µM] (inactive).
Consider `CC1(C)CCC(C)(C)c2cc(C(=O)Nc3ccc(C(=O)O)cc3)ccc21`, for which the “activity, negative = inhibition” value is 0.651% (inactive).
As to `Nc1ccc(NC(=O)c2ccc(N)cc2)cc1`, the “activity, negative = inhibition” value was 2.95% (inactive).
For `CNC(C)=O` the value was 3.45% (inactive); for `CC(C)c1ccc2oc3nc(N)c(C(=O)O)cc3c(=O)c2c1`, 0.847% [at 52.9 µM] (inactive).
`FC(F)(F)C(Cl)(Cl)Cl`: the “activity, negative = inhibition” value is 1.22% (inactive).
As for `O=S(O)(O)=S`, the figure is -0.643% [at 10.5 µM] (inactive); as for `C[C@@H](O)[C@H]1C(=O)N2C(C(=O)O)=C(SCCN=CN)C[C@H]12`, 0.156% [at 52.9 µM] (inactive).
Take `C#C[C@]1(O)CC[C@H]2[C@@H]3CCc4cc(OC5CCCC5)ccc4[C@H]3CC[C@@]21C`: the “activity, negative = inhibition” value is -0.757% [at 52.9 µM] (inactive).
As for `CCCCCCC(C)Nc1ccc(Nc2ccccc2)cc1` (centres undefined), the figure is -8.07% (inactive).
